From PubChem BioAssay AID686978 (National Center for Advancing Translational Sciences (NCATS), 2013)
About 64,000 (15%) of roughly 420,000 compounds were called active. Inconclusive results (about 27%) are left out. The list is a sample of the results. A call without a number means that no potency is given here. A number with no mark means an inactive call. Calls follow the shape of the dose curve; as a rule, active = well fitted inhibition curve with a large enough effect; inconclusive = small, poorly fitted or top-dose-only effect; inactive = flat fitted curve, though single readings scatter.

Assay: qHTS for Inhibitors of human tyrosyl-DNA phosphodiesterase 1 (TDP1): qHTS in cells in absence of CPT; also: nearly all actives have a fitted effect of over 55% in size
Conditions: DT40 Tdp1-/- hTDP1 cells, no CPT, ATP luminescence, 48 h; activity change, negative = growth inhibition: at 46.2 µM (top of the series)
Procedure, shortened: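 Compound effects on proliferation are scored in DT40 Tdp1-/-;hTDP1 cells in the absence of CPT. ATP levels (CellTiter-Glo luminescence) are recorded after a ≥48 hr, 37 °C incubation.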
Potency is read from the fitted curve at half-maximal effect.

SMILES	Potency	activity change, negative = growth inhibition
COCC(C)NC(=O)CSc1nc2nn(-c3ccccc3)c(=O)c-2c2n1CCCCC2 (configuration not stated)	inactive	–
Cc1cc(C(=O)COc2ccccc2[N+](=O)[O-])c(C)n1-c1cccc(S(=O)(=O)N2CCOCC2)c1	23.1 µM (active)	–
Cn1c(=NC(=O)c2ccc3c(c2)OCCO3)sc2cc(S(C)(=O)=O)ccc21	inactive	–
Cc1ccc(-n2ncc3c(N4CCC(C(N)=O)CC4)ncnc32)cc1	inactive	–
O=c1cccc(-c2ccc(Br)cc2)o1	inactive	–
Cn1c(=O)c2cn(-c3cccc4ccccc34)cc2n(C)c1=O	25.9 µM (active)	–
CCOc1ccc(-c2cc3c(=O)n(CC(=O)NCc4ccc(OC)cc4)ccn3n2)cc1	inactive	–
O=C1OC(Oc2ccc(Br)cc2)(c2ccccc2)c2ccccc21 (configuration not stated)	inactive	–
CC1CCCN(C(=O)Cn2c(=O)oc3cc(S(=O)(=O)N4CCCCC4C)ccc32)C1 (configuration not stated)	inactive	–
O=C(CN1C(=O)NC2(CCCCCC2)C1=O)NCc1cccs1	inactive	–
CC1CCN(c2ccc(S(=O)(=O)Nc3cc(C(=O)O)cc(C(=O)O)c3)cc2[N+](=O)[O-])CC1	inactive	–
COc1ccc(-n2c(SC)nc(O)cc2=O)cc1	inactive	–
COCc1cc(C)nc2sc3c(=O)n(-c4cccc5ccccc45)nnc3c12	inactive	–
CC(=O)OC(C(=O)NCCc1ccccc1)c1cccnc1 (configuration not stated)	inactive	–
COc1ccc(NC(=O)N(C)C[C@H]2Oc3ccc(NC(=O)C4CC4)cc3C(=O)N([C@H](C)CO)C[C@@H]2C)cc1	inactive	–
CC(=O)NS(=O)(=O)c1ccc(NC(=S)NC(=O)C(C)(C)C)cc1	inactive	–
COc1c(F)c(F)c(-c2csc(N)n2)c(F)c1F	inactive	–
CN(Cc1ccccc1)Cc1ccccc1F	inactive	–
O=C(O)c1cccc(S(=O)(=O)N2CC=C(c3ccccc3)CC2)c1	inactive	–
O=[N+]([O-])c1ccc(C(S(=O)(=O)Cc2ccccc2)S(=O)(=O)Cc2ccccc2)cc1	18.4 µM (active)	–
C=CCNc1nc(N)c([N+](=O)[O-])c(NC2CCCCC2)n1	inactive	–
COCCCN(C(=S)Nc1c(C)cc(C)cc1C)C(C)c1ccncc1 (configuration not stated)	inactive	–
CN1CCN(c2ccc(S(=O)(=O)N3CCOCC3)cc2NC(=O)CCc2ccccc2)CC1	inactive	–
CCOC(=O)Nc1ccccc1N1C(=O)c2ccccc2C1=O	inactive	–
Cc1cc(=O)oc2c3c(cc(OCC(=O)NCc4ccccn4)c12)OC(C)(C)CC3	25.9 µM (active)	–
CC(C)(C)NC(=O)C(CCc1ccccc1)n1c(=O)c(-c2ccccc2)nc2ccccc21 (configuration not stated)	2.91 µM (active)	–

SMILES	Potency	activity change, negative = growth inhibition
O=C(NCc1ccccn1)[C@@H]1CCCN1C(=O)[C@@H]1CCCN1C(=O)c1ccccc1	inactive	–
O=S(=O)(c1ccccc1)N1CCC2(CC1)CN(Cc1nccs1)C2	inactive	–
COC(=O)[C@@H](NC(=O)NCc1cccc(OC)c1)C(C)C	inactive	–
Oc1ccc(N2CCN(C(=S)NCc3ccccc3)CC2)cc1	13 µM (active)	–
c1ccc(-c2cn3cccnc3n2)cc1	inactive	–
COC(C)C(C(=O)OCC1=CCN2CC[C@H](O)[C@@H]12)C(C)C (some centres not stated)	–	-18.8% [at 9.04 µM]
CC1(C)C=Cc2c(ccc(C(=O)/C=C/c3ccccc3)c2O)O1	8.91 µM (active)	–
CCOC(=O)c1cccc(NS(=O)(=O)c2cc(-c3cnc(C)o3)ccc2OC)c1	6.51 µM (active)	–
O=C(Nc1cccc(C(F)(F)F)c1)c1ccc(N2CCNCC2)c([N+](=O)[O-])c1	18.4 µM (active)	–
Cc1cc(C)nc(N/N=C/c2ccc([N+](=O)[O-])o2)n1	16.4 µM (active)	–
CCOc1ccccc1NC(=O)NC1CCCCCCC1	inactive	–
CNc1[nH]ncc1[N+](=O)[O-]	inactive	–
O=C(Cn1ncn2nc(-c3cccs3)cc2c1=O)NCc1cccc(Br)c1	inactive	–
COC(=O)Nc1ccc(S(=O)(=O)Nc2cc(OC)nc(OC)n2)cc1	inactive	–
NC(=S)N/N=C/c1ccc([N+](=O)[O-])cc1	inactive	–
COc1ccc(-c2cn3cccnc3n2)cc1	inactive	–
CCOC(=O)N1CCN(C(=O)c2cn(C)c3ccc(S(=O)(=O)N4CCCC4)cc3c2=O)CC1	inactive	–
Cc1ccc(N(C(=O)Cc2cccs2)C(C(=O)NCC2CCCO2)c2ccncc2)cc1 (configuration not stated)	inactive	–
CC(=O)N1CCN(S(=O)(=O)c2cccc(C(=O)NC3CCC(C)CC3)c2)CC1 (configuration not stated)	inactive	–
CN(c1ccccc1)S(=O)(=O)c1ccc(C(=O)N2CCN(c3ccccc3Cl)CC2)cc1	20.6 µM (active)	–
CC1CCN(C(=O)COC(=O)c2cc(=O)[nH]c3ccccc23)CC1	inactive	–
CCOC(=O)C1CCCN(C(=O)c2cncc(Br)c2)C1 (configuration not stated)	inactive	–
C=CCn1c(=O)c(C(=O)Nc2ncccc2O)c(O)c2ccccc21	inactive	–
Cc1ccc(-n2ncc3c(=O)n(-c4ccc(C)c(C)c4)c(-c4ccco4)nc32)cc1	18.4 µM (active)	–
Cc1ccc(NC(=O)COC(=O)C2C3CC4OC(=O)C2C4C3)cc1Cl (configuration not stated)	inactive	–
O=C(CCC(=O)c1cccs1)NCc1ccccc1	inactive	–

SMILES	Potency	activity change, negative = growth inhibition
CS(=O)(=O)c1ccc(-c2nnc(NC(=O)c3ccc4c(c3)OCCO4)o2)cc1	inactive	–
COc1ccc2sc(-c3ccc(N(C)C)cc3)c(C#CCO)c2c1	18.4 µM (active)	–
O=C(CC1Oc2ccccc2NC1=O)NCc1ccc(F)cc1 (configuration not stated)	inactive	–
CNC(=O)c1ccc(-c2nc(CN3CCc4ccccc43)c(C)o2)cc1	20.6 µM (active)	–
Cn1nnnc1SCC(=O)Nc1cccc(S(=O)(=O)N2CCCCC2)c1	inactive	–
CCOC(=O)c1c(NC(=O)/C=C/c2ccco2)sc(C)c1C	inactive	–
COc1ccc2c(c1)NC(=O)C2CC(=O)N1CCOc2c(cc(-c3cnc4ccccc4c3)cc2OC)C1 (configuration not stated)	18.4 µM (active)	–
Cc1cc(C(=O)COC(=O)CNC(=O)c2ccc(F)cc2)c(C)n1Cc1ccco1	inactive	–
CN(C)c1ccc(/C=N/Nc2cc(N3CCOCC3)nc(N3CCOCC3)n2)cc1	inactive	–
CCCCN(C(=O)C1=NN(c2cc(C)ccc2C)C(=O)CC1)c1c(N)n(CCC)c(=O)[nH]c1=O	inactive	–
Cc1cccc(C(=O)NCCCN2CCCC2=O)c1	inactive	–
Nc1ccc(/C=C/c2ccnc3ccccc23)c([N+](=O)[O-])c1	10 µM (active)	–
Cc1cc(C(C)(C)C)cc(S(=O)(=O)Nc2ccc(C(=O)O)cc2)c1C	inactive	–
O=C1/C(=C/c2coc3ccc(O)cc3c2=O)SC(=S)N1c1ccccc1	16.4 µM (active)	–
CCOC(=O)N1CCN(C(=O)C2CCN(c3ncnc4c3sc3cccc(F)c34)CC2)CC1	5.8 µM (active)	–
CCOc1ccc(N/C(N)=N/c2nc(C)c(C)c(=O)[nH]2)cc1	inactive	–
COc1ccccc1Cn1c(C)nnc1-c1cnn(C)c1N	inactive	–
CCn1cc(C(=O)NCCO)c(=O)c2cc(F)c(N3CCN(C)CC3)cc21	inactive	–
COCCCNc1nc2c(-c3cccc(C(F)(F)F)c3)nnn2c2ccccc12	inactive	–
Nc1ccc2nc3c(=O)[nH]c(=S)[nH]c3nc2c1	inactive	–
CCOC(=O)c1cnc(SCC(=O)Nc2ccccc2C(=O)OC)nc1N	23.1 µM (active)	–
Cc1noc(NS(=O)(=O)c2ccc(NC(=O)C34CCC(CC3)C4)cc2)c1C	inactive	–
O=C(COC(=O)Cn1[nH]c(=O)c2ccccc2c1=O)Nc1c(Cl)cccc1C(F)(F)F	inactive	–
C/C=C(\C)C(=O)O[C@H]1CC(C)=C2C(=O)C=C(C)C2[C@@H]2OC(=O)[C@@](C)(OC(=O)C=C(C)C)C21 (some centres not stated)	–	5.36% [at 9.04 µM]
CC(=O)N/C(=C/c1ccc(Cl)cc1)C(=O)NCCc1c[nH]c2ccccc12	inactive	–
C=C(C)c1cccc(C(C)(C)NC(=O)NCCN(CC)CC)c1	inactive	–

SMILES	Potency	activity change, negative = growth inhibition
O=C(Nn1cnnc1)c1ccc([N+](=O)[O-])cc1	inactive	–
CCOc1ccc(NS(=O)(=O)c2ccc(N)cc2)nn1	inactive	–
CCCOc1ccc(C(=O)Nc2ccc3oc(-c4cccc(Cl)c4Cl)nc3c2)cc1	7.31 µM (active)	–
CC(C)c1ccc(S(=O)(=O)NC2CCCC2)cc1	inactive	–
CCOC(=O)c1cc2ccccc2n1CC(=O)c1ccccc1	inactive	–
Cn1c(=O)c2c(SCC(=O)NCC3CCCO3)nc(-c3ccccc3F)nc2n(C)c1=O (configuration not stated)	inactive	–
Cc1cc(C)n(CCNCc2c(C(=O)N3C[C@@H](C)O[C@@H](C)C3)nc3ccc(Cl)cn23)n1	inactive	–
N#CCCN(C(=O)COC(=O)C1CCN(c2ccc(C(F)(F)F)cn2)CC1)c1ccc(F)cc1	inactive	–
C=CCc1ccc(OCC(O)CN2CCN(Cc3ccccc3)CC2)c(OC)c1 (configuration not stated)	inactive	–
CNCC(O)CN1CCN(c2ccccc2OC)CC1 (configuration not stated)	inactive	–
CCOc1cc(C(=O)O)ccc1OCCOc1ccccc1	inactive	–
COCCCn1c(=O)/c(=C/c2ccccc2OC(C)C)s/c1=C(\C#N)C(=O)Nc1ccc(C(=O)O)cc1	20.6 µM (active)	–
CCCN(c1ccc(C(C)C)cc1)S(=O)(=O)c1c(C)[nH]c(=O)[nH]c1=O	inactive	–
CC(C)c1ccc(Cc2nnc(NCCCO)[nH]c2=O)cc1	inactive	–
O=C(NCc1ccncc1)NC12CC3CC(CC(C3)C1)C2	inactive	–
COc1ccc(S(=O)(=O)NCc2cccn2Cc2cccc(C)c2)cc1	inactive	–
CN1CCN(C2Cc3ccc(Cl)cc3Sc3ccc(F)cc32)CC1 (configuration not stated)	18.4 µM (active)	–
CCOC(=O)N1CCN(C(c2ccnc3ccccc23)c2nnnn2-c2c(C)cccc2C)CC1 (configuration not stated)	inactive	–
O=S(=O)(NCc1ccccn1)c1ccc(F)cc1	inactive	–
CCCCn1c(N)c(N2CCOCC2)c(=O)n(CC(=O)NCCc2ccccc2)c1=O	inactive	–
CCC(=O)N1c2ccc(S(=O)(=O)CCC(=O)N3CCN(c4ccccc4)CC3)cc2CC1C (configuration not stated)	inactive	–
COc1ccc(CCNC(=O)c2ccccc2-c2ccccc2C(=O)O)cc1OC	inactive	–
CCOC(=O)[C@@H]1[C@H]2COc3cc(OC)ccc3[C@H]2N2C(=O)N(c3ccc(F)cc3)C(=O)[C@]12C	inactive	–
COc1cc(/C=C2\CCCc3c2nc2ccccc2c3C(=O)O)cc(Cl)c1O	inactive	–
